Laboratory results published in PubChem BioAssay.
Results filed as inconclusive are left out. Calls of active or inactive are those of the source.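 The calls were made as follows, unless noted: active = normalized viability below 100% at a tested concentration; inactive = the rest.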

What was measured:
[1] = growth inhibition of DIPG glioma cells, dose response, cell-based, SU-DIPG-XVII, MIPE5.0, CellTiter-Glo, qHTS (AID 1347060; cut-off not given, nearly all actives have AC50 up to about 26 µM;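 as to AC50: cells exposed to compound for 48 hours before viability readout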); settings: SU-DIPG-XVII viability, CellTiter-Glo ATP luminescence
[2] = growth inhibition of DIPG glioma cells, dose response, cell-based, SU-DIPG-XIII, MIPE4.0, CellTiter-Glo, qHTS (AID 1347061; cut-off not given, nearly all actives have AC50 up to about 37 µM;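 also: cells exposed to compound for 48 hours before readout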); settings: SU-DIPG-XIII viability, CellTiter-Glo ATP luminescence
[3] = growth inhibition of DIPG glioma cells, dose response, cell-based, JHH-DIPG-1, MIPE4.0, CellTiter-Glo, qHTS (AID 1347062; cut-off not given, nearly all actives have AC50 up to about 27 µM;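 as to AC50: cells exposed to compound for two days before readout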); settings: JHH-DIPG-1 viability, CellTiter-Glo ATP luminescence
[4] = growth inhibition of DIPG glioma cells, dose response, cell-based, SU-DIPG-IV, MIPE4.0, CellTiter-Glo, qHTS (AID 1347063; cut-off not given, nearly all actives have AC50 up to about 30 µM;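 also: compound exposure lasted 48 hours before the viability readout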); settings: SU-DIPG-IV viability, CellTiter-Glo ATP luminescence
[5] = growth inhibition of DIPG glioma cells, dose response, cell-based, SU-DIPG-XIII, MIPE5.0, CellTiter-Glo, qHTS (AID 1347064; cut-off not given, nearly all actives have AC50 up to about 23 µM;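 as to AC50: cells exposed to compound for 48 hours before the viability read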); settings: SU-DIPG-XIII viability, CellTiter-Glo ATP luminescence
[6] = viability loss in pontine glioma line – cell-based, SU-DIPG-XXV, MIPE5.0, CellTiter-Glo, qHTS, dose response (AID 1347065; cut-off not given, nearly all actives have AC50 up to about 26 µM;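 also: cells exposed to compound for 48 hours before ATP readout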); settings: CellTiter-Glo ATP luminescence
[7] = SU-DIPG-VI glioma cell viability, MIPE4.0 library, CellTiter-Glo luminescence, qHTS (AID 1347066; cut-off not given, nearly all actives have AC50 up to about 30 µM;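 also: cells exposed to compound for 48 hours before readout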); settings: CellTiter-Glo ATP luminescence
[8] = sensitizers of A549 cells to miR-34 induction, primary screen, imaging, A549 dox-inducible miR-34, nuclei and caspase counts (AID 1347080;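 active = compounds whose cell count with miR-34 switched on is under 0.7 times the count with it off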); settings: A549 miR-34 inducible, Hoechst nuclei count, 48 h
[9] = survival rescue of mitochondrial mutant cells in low glucose, primary screen, MELAS cybrids, Rieske KO mouse fibroblasts, CellTiter-Glo (AID 1508586;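 active = mean z-score across replicates of 1.96 or higher in either the MELAS or the Rieske mutant cell line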;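 also: z relative to plate mean and SD of compound and empty wells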)
[10] = JHH-DIPG-1 glioma cell viability, MIPE5.0 library, CellTiter-Glo luminescence, qHTS (AID 1347067; cut-off not given, nearly all actives have AC50 up to about 26 µM;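 also: cells exposed to compound for 48 hours before readout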); settings: JHH-DIPG-1 glioma viability, CellTiter-Glo ATP luminescence
[11] = SU-DIPG-XXV glioma cell viability, MIPE5.0 library, qHTS (AID 1347068; cut-off not given, nearly all actives have IC50 up to about 30 µM;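 as to IC50: cells exposed to compound for 48 hours before viability readout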)
[12] = ovarian cancer cell viability with rucaparib, profiling panel, oncology-focused library, rucaparib conditional (AID 1508598); settings: patient-derived ovarian cancer cells, CellTiter-Glo viability, 144 h, stronger effect = lower value
[13] = modifiers of HSF1 nuclear foci, imaging, Selleck Cancer Library (AID 1347162; in the data active = plate-normalised HSF1 focus index below about 0.46); settings: human cells, at 10 µM; SSMD: measured here: HSF1 foci SSMD mean; cell count: measured here: cell number; plate-normalised HSF1 focus index: stronger effect = lower value
[14] = stronger effect = lower value, cell number ratio, induced over uninduced
[15] = measured here: relative caspase fold change +Dox/-Dox
[16] = measured here: total cells with miR-34 induction, stronger effect = lower value
[17] = measured here: total cells without miR-34 induction
[18] = MELAS cybrid survival, CellTiter-Glo 48 h, stronger effect = higher value
[19] = Rieske KO mouse fibroblast survival, CellTiter-Glo 72 h
[20] = at 0.000305 µM, OCI-C5x cells, with rucaparib 10 µM, 100% = cells with rucaparib alone
[21] = at 0.000305 µM, OCI-C5x cells, without rucaparib
[22] = at 0.000305 µM, OCI-P5x cells, with rucaparib 20 µM, 100% = cells with rucaparib alone
[23] = at 0.000305 µM, OCI-P5x cells, without rucaparib
[24] = at 0.00122 µM, OCI-C5x cells, with rucaparib 10 µM, 100% = cells with rucaparib alone
[25] = at 0.00122 µM, OCI-C5x cells, without rucaparib
[26] = at 0.00122 µM, OCI-P5x cells, with rucaparib 20 µM, 100% = cells with rucaparib alone
[27] = at 0.00122 µM, OCI-P5x cells, without rucaparib
[28] = at 0.00488 µM, OCI-C5x cells, with rucaparib 10 µM, 100% = cells with rucaparib alone
[29] = at 0.00488 µM, OCI-C5x cells, without rucaparib
[30] = at 0.00488 µM, OCI-P5x cells, with rucaparib 20 µM, 100% = cells with rucaparib alone
[31] = at 0.00488 µM, OCI-P5x cells, without rucaparib
[32] = at 0.0195 µM, OCI-C5x cells, with rucaparib 10 µM, 100% = cells with rucaparib alone
[33] = at 0.0195 µM, OCI-C5x cells, without rucaparib
[34] = at 0.0195 µM, OCI-P5x cells, with rucaparib 20 µM, 100% = cells with rucaparib alone
[35] = at 0.0195 µM, OCI-P5x cells, without rucaparib
[36] = at 0.0781 µM, OCI-C5x cells, with rucaparib 10 µM, 100% = cells with rucaparib alone
[37] = at 0.0781 µM, OCI-C5x cells, without rucaparib
[38] = at 0.0781 µM, OCI-P5x cells, with rucaparib 20 µM, 100% = cells with rucaparib alone
[39] = at 0.0781 µM, OCI-P5x cells, without rucaparib
[40] = at 0.313 µM, OCI-C5x cells, with rucaparib 10 µM, 100% = cells with rucaparib alone
[41] = at 0.313 µM, OCI-C5x cells, without rucaparib
[42] = at 0.313 µM, OCI-P5x cells, with rucaparib 20 µM, 100% = cells with rucaparib alone
[43] = at 0.313 µM, OCI-P5x cells, without rucaparib
[44] = at 1.25 µM, OCI-C5x cells, with rucaparib 10 µM, 100% = cells with rucaparib alone
[45] = at 1.25 µM, OCI-C5x cells, without rucaparib
[46] = at 1.25 µM, OCI-P5x cells, with rucaparib 20 µM, 100% = cells with rucaparib alone
[47] = at 1.25 µM, OCI-P5x cells, without rucaparib
[48] = at 5 µM, OCI-C5x cells, with rucaparib 10 µM, 100% = cells with rucaparib alone
[49] = at 5 µM, OCI-C5x cells, without rucaparib
[50] = at 5 µM, OCI-P5x cells, with rucaparib 20 µM, 100% = cells with rucaparib alone
[51] = at 5 µM, OCI-P5x cells, without rucaparib

COc1ccc(C2(C#N)CCC(C(=O)O)CC2)cc1OC1CCCC1 (centres undefined)
inactive: outcome [1] | outcome [2] | outcome [3] | outcome [4] | outcome [5] | outcome [6] | outcome [7] | fold change [8, 14] 0.931 | z-score [9, 18] -0.364
8110: cell count [8, 17]
7550: cell count [8, 16]
0.847: fold change [8, 15]
0.0886: z-score [9, 19]

Cc1cc(Nc2cc(N3CCN(C)CC3)nc(/C=C/c3ccccc3)n2)n[nH]1
active: AC50 [1] 1050 nM | AC50 [2] 12100 nM | AC50 [3] 27000 nM | AC50 [4] 13600 nM | AC50 [5] 2090 nM | AC50 [6] 1050 nM | AC50 [7] 13600 nM | AC50 [10] 4680 nM | IC50 [11] 2630 nM | viability [12, 23] 97.8% | viability [12, 37] 95.9% | viability [12, 42] 87.9% | viability [12, 43] 93.6% | viability [12, 44] 90.9% | viability [12, 45] 93.3% | viability [12, 46] 74% | viability [12, 47] 56.9% | viability [12, 48] 95.4% | viability [12, 49] 54.2% | viability [12, 50] 3.53% | viability [12, 51] 6.43%
inactive: viability [12, 20] 120% | viability [12, 21] 103% | viability [12, 22] 101% | viability [12, 24] 106% | viability [12, 25] 107% | viability [12, 26] 110% | viability [12, 27] 108% | viability [12, 28] 113% | viability [12, 29] 104% | viability [12, 30] 118% | viability [12, 31] 114% | viability [12, 32] 115% | viability [12, 33] 116% | viability [12, 34] 109% | viability [12, 35] 107% | viability [12, 36] 110% | viability [12, 38] 103% | viability [12, 39] 107% | viability [12, 40] 110% | viability [12, 41] 112%

O=[N+]([O-])c1cn2c(n1)OC[C@@H](OCc1ccc(OC(F)(F)F)cc1)C2
active: AC50 [1] 26300 nM
inactive: outcome [2] | outcome [3] | outcome [4] | outcome [5] | outcome [6] | outcome [10] | outcome [11]

CC(C)c1noc(N2CCC(COc3ccc(-c4ccc(S(C)(=O)=O)cc4)nc3)CC2)n1
inactive: outcome [1] | outcome [2] | outcome [3] | outcome [4] | outcome [5] | outcome [7] | outcome [10] | outcome [11] | fold change [8, 14] 0.733 | z-score [9, 18] -0.22
5110: cell count [8, 16]
0.941: z-score [9, 19]
6980: cell count [8, 17]
1.55: fold change [8, 15]

Nc1cccc2c1CN([C@H]1CCC(=O)NC1=O)C2=O
inactive: outcome [1] | outcome [2] | outcome [3] | outcome [4] | outcome [5] | outcome [10] | outcome [11]

CC(C)c1cc(C(=O)N2Cc3ccc(CN4CCN(C)CC4)cc3C2)c(O)cc1O
active: AC50 [1] 468 nM | AC50 [2] 1180 nM | AC50 [3] 296 nM | AC50 [4] 526 nM | AC50 [5] 742 nM | AC50 [6] 525 nM | AC50 [10] 661 nM | IC50 [11] 1480 nM | z-score [9, 18] 2.68
inactive: fold change [8, 14] 0.888
0.921: fold change [8, 15]
1780: cell count [8, 16]
2010: cell count [8, 17]
-0.499: z-score [9, 19]

O=C1NC(=O)/C(=C\c2ccc(-c3ccc(F)cc3)o2)S1
inactive: outcome [1] | outcome [2] | outcome [3] | outcome [4] | outcome [5] | outcome [7] | outcome [11]

CNC(=O)c1ccc(C)c(-n2c(C)cc(OCc3ccc(F)cc3F)c(Br)c2=O)c1
inactive: outcome [1] | outcome [2] | outcome [3] | outcome [4] | outcome [5] | outcome [11] | fold change [8, 14] 0.88 | plate-normalised HSF1 focus index [13] 1.22 | z-score [9, 18] -0.398 | viability [12, 20] 104% | viability [12, 21] 124% | viability [12, 22] 115% | viability [12, 23] 115% | viability [12, 24] 110% | viability [12, 25] 124% | viability [12, 26] 107% | viability [12, 27] 105% | viability [12, 28] 105% | viability [12, 29] 102% | viability [12, 30] 112% | viability [12, 31] 111% | viability [12, 33] 113% | viability [12, 34] 114% | viability [12, 35] 107% | viability [12, 36] 101% | viability [12, 37] 106% | viability [12, 38] 108% | viability [12, 39] 108% | viability [12, 41] 119% | viability [12, 42] 112% | viability [12, 43] 112% | viability [12, 45] 112% | viability [12, 46] 110% | viability [12, 47] 108% | viability [12, 48] 123% | viability [12, 49] 129% | viability [12, 50] 110% | viability [12, 51] 105%
0.999: fold change [8, 15]
3.49: SSMD [13]
-1.25: z-score [9, 19]
7360: cell count [8, 16]
active: viability [12, 32] 97.8% | viability [12, 40] 90.4% | viability [12, 44] 91.7%
8370: cell count [8, 17]
7630: cell count [13]

C=Cc1c(C)c2cc3nc(cc4[nH]c(cc5nc(cc1[nH]2)C(C)=C5CCC(=O)O)c(CCC(=O)OC)c4C)[C@@]1(C)C3=CC=C(C(=O)OC)[C@H]1C(=O)OC
active: AC50 [1] 11800 nM | AC50 [2] 743 nM | AC50 [3] 66.2 nM | AC50 [4] 105 nM | AC50 [5] 9340 nM | AC50 [7] 14800 nM

Cc1ccc(C(=O)Nc2cccc(C(F)(F)F)c2)cc1-c1ccc2nc(NCCN3CCOCC3)ncc2c1
active: AC50 [1] 2350 nM | AC50 [2] 6620 nM | AC50 [3] 6620 nM | AC50 [4] 4690 nM | AC50 [5] 3720 nM | AC50 [6] 2090 nM | AC50 [10] 2950 nM

COc1ccc2c3n(c(=NC(=O)c4cccnc4)nc2c1OC)CCN3
inactive: outcome [11] | plate-normalised HSF1 focus index [13] 0.991
7610: cell count [13]
-0.125: SSMD [13]
active: AC50 [1] 1050 nM | AC50 [2] 13200 nM | AC50 [3] 8330 nM | AC50 [4] 1050 nM | AC50 [5] 742 nM | AC50 [6] 590 nM
